Read-out in assay [1]: Transforming Growth Factor (TGFB1), TGFB1 (gene 7040)
Description: LTEA_HepaRG_TGFB1: Life Technologies and Expression Analysis (LTEA) Assay for Transforming Growth Factor (TGFB1) Transporter using HepaRG (AID 2283533; active = hit-call score of the fitted dose curve at least 0.9, where 1 is the maximum; inactive = score below 0.9). The note with it: mRNA level, 48 h; actives raise or lower the signal. In short, it runs like this:
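Differentiated human HepaRG cells in serum-free induction medium were exposed in duplicate for 48 h to eight concentrations (top 100 uM, half-log steps, 0.5% DMSO). TGFB1 mRNA was quantified by qRT-PCR, normalized to ACTB, GAPDH, POLR2A, and fitted bidirectionally against DMSO.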

Read-out in another assay: TIMP1, TIMP1 (gene 7076)
Description: LTEA_HepaRG_TIMP1: Life Technologies and Expression Analysis (LTEA) Assay for TIMP1 using HepaRG (AID 2283534; active = hit-call score of the fitted dose curve at least 0.9, where 1 is the maximum; inactive = score below 0.9). The conditions noted are these: mRNA level, 48 h; actives raise or lower the signal. The procedure, abridged: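 Differentiated human HepaRG cells in serum-free induction medium were exposed 48 h to chemicals (8 half-log concentrations, top 100 uM, 0.5% DMSO). TIMP1 mRNA was quantified by TaqMan qRT-PCR, normalized to ACTB/GAPDH/POLR2A; bidirectional fit versus DMSO.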

Read-out in assay [2]: Tumor necrosis factor receptor 1 (TNFRSF1A), TNFRSF1A (gene 7132)
Briefly: LTEA_HepaRG_TNFRSF1A: Life Technologies and Expression Analysis (LTEA) Assay for Tumor necrosis factor receptor 1 (TNFRSF1A) using HepaRG (AID 2283535; active = hit-call score of the fitted dose curve at least 0.9, where 1 is the maximum; inactive = score below 0.9). The note with it: mRNA level, 48 h; actives raise or lower the signal. The procedure, abridged: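 Differentiated human HepaRG cells were exposed in duplicate for 48 h in serum-free induction medium to eight concentrations (top 100 uM, half-log steps, 0.5% DMSO). TNFRSF1A mRNA was quantified by qRT-PCR, normalized to ACTB, GAPDH and POLR2A, then fitted bidirectionally against DMSO.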

Read-out in assay [3]: Thyroid Hormone Responsive (THRSP), THRSP (gene 7069)
Briefly: LTEA_HepaRG_THRSP: Life Technologies and Expression Analysis (LTEA) Assay for Thyroid Hormone Responsive (THRSP) using HepaRG (AID 2283536; active = hit-call score of the fitted dose curve at least 0.9, where 1 is the maximum; inactive = score below 0.9). The note with it: mRNA level, 48 h; actives raise or lower the signal. In short, it runs like this:
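THRSP transcript quantified by Fluidigm qRT-PCR against three housekeeping genes after 48 h chemical exposure of HepaRG cells in serum-free induction medium; eight-point half-log series, top 100 uM, 0.5% DMSO vehicle, duplicate wells.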

Read-out in assay [4]: Cellular tumor antigen p53 (Homo sapiens) (UniProt P04637)
Briefly: LTEA_HepaRG_TP53: Life Technologies and Expression Analysis (LTEA) Assay for Tumor Protein P53 (TP53) using HepaRG (AID 2283537; active = hit-call score of the fitted dose curve at least 0.9, where 1 is the maximum; inactive = score below 0.9). The conditions noted are these: mRNA level, 48 h; actives raise or lower the signal. The procedure, abridged: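 Differentiated HepaRG cells in serum-free induction medium exposed 48 h in duplicate to 8 half-log concentrations, top 100 uM, 0.5% DMSO. TP53 mRNA by TaqMan qRT-PCR (Fluidigm), normalized to ACTB, GAPDH, POLR2A; fitted bidirectionally versus DMSO.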

Read-out in assay [5]: UDP glucuronosyltransferase (UGT1A1), UGT1A1 (gene 54658)
Briefly: LTEA_HepaRG_UGT1A1: Life Technologies and Expression Analysis (LTEA) Assay for UDP glucuronosyltransferase (UGT1A1) using HepaRG (AID 2283538; active = hit-call score of the fitted dose curve at least 0.9, where 1 is the maximum; inactive = score below 0.9). The conditions noted are these: mRNA level, 48 h; actives raise or lower the signal. The procedure, abridged:
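UGT1A1 transcript level, measured by qRT-PCR with three housekeeping genes for normalization, after 48 h treatment of human HepaRG cells (0.5% DMSO, duplicates, up to 100 uM, half-log steps, 8 points). Curves fit both directions against DMSO baseline.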

Read-out in assay [6]: X-box binding protein 1 (XBP1), XBP1 (gene 7494)
Description: LTEA_HepaRG_XBP1: Life Technologies and Expression Analysis (LTEA) Assay for X-box binding protein 1 (XBP1) using HepaRG (AID 2283540; active = hit-call score of the fitted dose curve at least 0.9, where 1 is the maximum; inactive = score below 0.9). The note with it: mRNA level, 48 h; actives raise or lower the signal. In short, it runs like this:
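Differentiated human HepaRG cells in serum-free induction medium were exposed in duplicate for 48 h to eight half-log concentrations up to 100 uM in 0.5% DMSO. XBP1 mRNA was quantified by qRT-PCR, normalised to ACTB, GAPDH and POLR2A, with bidirectional fitting against DMSO.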

Assay [7] can be described thus: LTEA_HepaRG_LDH_cytotoxicity: Cytotoxicity Assessment in the Life Technologies and Expression Analysis (LTEA) Assay (AID 2283563).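 For AC50: LDH activity released into spent culture medium as a marker of cell death.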 The procedure, abridged:
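Differentiated human HepaRG cells, plated 48 h beforehand, were switched to serum-free induction medium and exposed for 48 h to eight half-log concentrations (top 100 uM) in 0.5% DMSO. LDH was measured in spent medium; activity was fitted relative to DMSO vehicle.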

The nature of assay [8]: ATG_XTT_Cytotoxicity: Cytotoxicity Assessment in the Attagene TRANS-FACTORIAL HepG2 Assay (AID 2283584).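 For AC50: cells exposed to compound for 24 h before reading; active means loss of viability signal versus DMSO baseline.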 The procedure, abridged: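 HepG2 human liver cells, transiently transfected with multiple GAL4-UAS reporter units, were dosed and read at 24 h by XTT as cell number. Loss of signal was fitted relative to DMSO negative control baseline.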
A short description of assay [9]: TOX21_p53_BLA_p2_viability: Viability Assessment in the Tox21 HCT-116 p53 Agonism Beta-lactamase Assay, Phase 2 (AID 2283591).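 Note: compound exposure lasted 16 h at 37 °C; actives lower the ATP signal meaning cytotoxicity.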 In short, it runs like this: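 Cytotoxicity readout: CellTiter-Glo ATP luminescence, 30 min at room temperature, after the beta-lactamase read. Cells were HCT116 exposed 16 h at 37C to compounds pin-transferred at 217-fold dilution from DMSO stocks.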

The target of assay [10] is Cellular tumor antigen p53 (Homo sapiens) (UniProt P04637). Description: TOX21_p53_BLA_p2_ratio: Tox21 HCT-116 p53 Agonism Beta-lactamase Assay, Ratio, Phase 2 (AID 2283592). The procedure, abridged: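 Ratio endpoint: beta-lactamase cleavage of CCF4-AM, blue (460 nm) over green (530 nm). HCT116 reporter line; 16 h treatment, 37C; substrate 2 h RT.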
The nature of assay [11]: TOX21_p53_BLA_p3_viability: Viability Assessment in the Tox21 HCT-116 p53 Agonism Beta-lactamase Assay, Phase 3 (AID 2283593).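 Note: cells exposed to compound for 16 h before reading.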 The procedure, abridged:
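Cellular ATP was quantified by CellTiter-Glo luminescence, read after 30 min at room temperature. Beforehand, HCT116 cells (4000/well) received compound 5 h post-seeding, 217-fold diluted from DMSO, then incubated 16 h at 37C.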

Assay [12] concerns the target Cellular tumor antigen p53 (Homo sapiens) (UniProt P04637). Briefly: TOX21_p53_BLA_p3_ratio: Tox21 HCT-116 p53 Agonism Beta-lactamase Assay, Ratio, Phase 3 (AID 2283596). The procedure, abridged:
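Cells were seeded at 4000/well, rested 5 h at 37C, then dosed with DMSO compound solutions (217-fold dilution) for 16 h. CCF4-AM substrate was loaded for 2 h at room temperature, and the 460/530 nm emission ratio was fitted for gain of signal versus DMSO.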

A short description of assay [13]: TOX21_p53_BLA_p4_viability: Viability Assessment in the Tox21 HCT-116 p53 Agonism Beta-lactamase Assay, Phase 4 (AID 2283597).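 Note: hits lower the luminescence signal meaning cytotoxicity.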 In short, it runs like this: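 Cytotoxicity was inferred from loss of CellTiter-Glo luminescence. HCT116 cells had been dosed with compounds after 5 h plating, incubated 16 h at 37C and 5% CO2, and exposed to the CCF4-AM substrate for 2 h.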

For assay [14], the target named is Cellular tumor antigen p53 (Homo sapiens) (UniProt P04637). Description: TOX21_p53_BLA_p5_ratio: Tox21 HCT-116 p53 Agonism Beta-lactamase Assay, Ratio, Phase 5 (AID 2283599). In short, it runs like this: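 Beta-lactamase reporter ratio (blue 460 nm over green 530 nm, 405 nm excitation) after 2 h CCF4-AM loading, in HCT-116 cells exposed 16 h at 37 C to compounds pinned at 217-fold dilution. Increases relative to DMSO baseline scored.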

Assay [15] can be described thus: TOX21_p53_BLA_p5_viability: Viability Assessment in the Tox21 HCT-116 p53 Agonism Beta-lactamase Assay, Phase 5 (AID 2283600). The procedure, abridged: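 Luciferase-coupled ATP quantitation of cells treated for 16 h (37C, 5% CO2) with test chemicals delivered in DMSO via a 217-fold dilution; 4000 cells/well; reagent incubated 30 min at room temperature before luminescence reading.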

Assay [16] addresses Cellular tumor antigen p53 (Homo sapiens) (UniProt P04637). Briefly: TOX21_p53_BLA_p4_ratio: Tox21 HCT-116 p53 Agonism Beta-lactamase Assay, Ratio, Phase 4 (AID 2283601). The procedure, abridged:
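Signal is the blue/green (460nm/530nm) ratio of cleaved versus uncleaved CCF4-AM substrate, read after 2 h substrate loading. Cells were HCT116 carrying the p53-responsive beta-lactamase reporter, dosed 16 h at 37C, 5% CO2; CellTiter-Glo measured in parallel.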

A short description of assay [17]: Tanguay_ZF_120hpf_MORT_legacy: (Legacy) Oregon State University Tanguay Lab 120 Hour Post-fertilization zebrafish Assay for Mortality (AID 2283633).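 For AC50: fitted as increase in binary mortality versus DMSO negative control.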 The procedure, abridged:
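Dechorionated Tropical 5D wild-type zebrafish embryos, one per well from 6 hpf, were statically exposed at 28C in the dark until 120 hpf (0.64% DMSO final). Mortality was scored as present/absent by brightfield microscopy, fitted positively versus DMSO.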

Assay [18] in a line: Tanguay_ZF_120hpf_YSE_legacy: (Legacy) Oregon State University Tanguay Lab 120 Hour Post-fertilization zebrafish Assay for Yolk Sac Edema (AID 2283634).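 For AC50: actives raise the incidence of yolk sac edema above the DMSO baseline.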 The procedure, abridged:
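Tropical 5D wild-type embryos, dechorionated with pronase at 4 hpf, were exposed singly from 6 hpf to 120 hpf under static, sealed, dark conditions at 28C with 0.64% DMSO final. Yolk sac edema was scored present/absent by brightfield microscopy.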

Outcome and AC50 data for 4 compounds are collected here from PubChem BioAssay (EPA / NIEHS).

SMILES strings stand for the structures. “And” between values parts separate entries of the source, which are not always exact repeats. Equal values may be shown once. Results filed as inconclusive are left out. The source holds several records for some structures; these can differ, active in one and inactive in another. The source made the active and inactive calls. Rule for the calls, unless noted: active = hit-call score of the fitted dose curve at least 0.9, where 1 is the maximum; inconclusive = response in the unintended direction; inactive = score below 0.9.

As a reminder, the AC50 is the midpoint of the concentration-response curve, whichever way the signal moves.

Cellular tumor antigen p53 (Homo sapiens), sequence (P04637 whole entry, looked up): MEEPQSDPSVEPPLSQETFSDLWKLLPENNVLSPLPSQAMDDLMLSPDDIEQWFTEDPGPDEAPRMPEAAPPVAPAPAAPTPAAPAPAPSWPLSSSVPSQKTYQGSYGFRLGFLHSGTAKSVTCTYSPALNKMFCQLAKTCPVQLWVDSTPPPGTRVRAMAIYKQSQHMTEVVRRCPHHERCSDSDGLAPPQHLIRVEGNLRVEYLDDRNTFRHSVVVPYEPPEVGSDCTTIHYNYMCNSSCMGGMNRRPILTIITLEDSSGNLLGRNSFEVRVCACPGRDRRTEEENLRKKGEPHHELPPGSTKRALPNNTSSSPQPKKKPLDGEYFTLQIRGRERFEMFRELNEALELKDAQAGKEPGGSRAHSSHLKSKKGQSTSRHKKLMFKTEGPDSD

`COP(=S)(OC)Oc1ccc(SC)c(C)c1`: the outcome in [1] is “inactive”; with TIMP1, TIMP1 (gene 7076), “inactive”; in assay [2], “inactive”; in assay [3], “inactive”; in [4], “inactive”; in assay [6] it was “inactive”. In addition, the call in assay [7], in [8], in assay [9], in assay [10], in assay [11] and in [12] was inactive. For the same compound, the result in assay [13], in [14], in [15], in assay [16], in [17] and in assay [18] was inactive. Further, the AC50 in assay [5] was 25.2 µM (active).

As for `COP(=S)(OC)Oc1ccc([N+](=O)[O-])cc1`, the outcome in assay [1] is “inactive”; in the assay with TIMP1, TIMP1 (gene 7076), “inactive”; in [2], “inactive”; in assay [3], “inactive”; in [4], “inactive”; in [5], “inactive”. Also, the call in assay [6], in [7], in assay [8], in [9], in assay [10] and in [11] was inactive. Also, the result in [12], in assay [13], in assay [14], in assay [16], in [17] and in assay [18] was inactive.

Consider `CCC(C)(NC(=O)c1cc(Cl)c(C)c(Cl)c1)C(=O)CCl` (stereo not given), for which the AC50 in assay [1] was 75.6 µM (active); in [2], 90.6 µM (active); in [3] it was 95.3 µM (active); in [5], 12.4 µM (active); in [7], 77.6 µM (active); in assay [9], 71.9 µM (active). Also, the concentration at half-maximal activity (AC50) in [10] is 30.2 µM (active); in assay [11], 76.4 µM (active); in assay [12], 29.6 µM (active); in assay [13] it was 60.3 µM (active); in assay [14] it was 72.2 µM (active); in assay [15], 74.7 µM (active). The AC50 in [16] was 66.8 µM (active); in assay [18] it was 26.1 µM (active). In addition, the outcome is “inactive” with TIMP1, TIMP1 (gene 7076); “inactive” in assay [4]; “inactive” in assay [6]; “inactive” in assay [17].

`Oc1cc(Cl)ccc1Oc1ccc(Cl)cc1Cl`: the outcome in assay [1] is “inactive”; with TIMP1, TIMP1 (gene 7076) it was “inactive”; in [2], “inactive”; in [3], “inactive”; in [4], “inactive”; in [5], “inactive”. Moreover, the outcome in assay [6], in [8], in assay [9], in assay [10], in [13] and in assay [14] was inactive. The compound was classed as inactive in assay [15], in assay [16], in [17] and in assay [18]. Besides, the AC50 in the assay with TIMP1, TIMP1 (gene 7076) is 10.1 µM (active); in assay [2], 10.1 µM (active); in [3], 94.7 µM (active); in assay [7], 78.6 µM (active) and 78.2 µM (active) and 78 µM (active); in [8], 66.3 µM (active) and 51.2 µM (active) and 39.8 µM (active); in assay [9], 31.6 µM (active). The AC50 in [10] is 73.1 µM (active); in assay [11], 54.2 µM (active); in assay [12], 78.1 µM (active); in assay [13], 41.3 µM (active); in assay [14] it was 81.1 µM (active); in assay [15] it was 48 µM (active). The AC50 in assay [16] was 79 µM (active); in assay [17], 26.5 µM (active).
